Data as given in the supplement of paper PMC3616981.
± gives the standard deviation of the averaged measurements.

Compound: CC(C)c1cccc(C(C)C)c1N1C(=O)c2ccc(O)cc2C1=O
Assay: BioMAP readout fold decrease vs vehicle (vehicle/treated); higher = stronger decrease of the readout vs vehicle (values <1 mean increase)
Method: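 BioSeek BioMAP human primary cell (co-)culture systems (3C, 4H, LPS, SAg, BE3C, CASM3C, hDFCGF, KF3CT) treated with 5HPP-33 at 1.48, 4.44, 13.3 and 40 µM. Read-outs are protein levels by ELISA, proliferation and SRB total protein. Duplicate rows per assay are averaged as replicates. Tested in ToxCast Phase II for this study; exposure time not stated.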
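Note: Co-cultures of keratinocytes, bronchial epithelial and smooth muscle cells, fibroblasts, HUVECs and PBMCs under stimuli like LPS, TNF-α, IFN-γ, IL-1β, TGF-β or EGF, SRB reflecting cytotoxicity.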

Row | Target | BioMAP readout fold decrease (1.48 µM) | BioMAP readout fold decrease (4.44 µM) | BioMAP readout fold decrease (13.3 µM) | BioMAP readout fold decrease (40 µM)
1 | CASM3C_VCAM1 | 1.05 ± 0.029 | 1.0767 ± 0.00049 | 1.19 ± 0.023 | 1.55 ± 0.021
2 | CASM3C_TissueFactor | 1.0008 ± 0.00028 | 1.023 ± 0.0054 | 1.04 ± 0.026 | 1.22 ± 0.015
3 | 3C_MIG | 1.004 ± 0.0083 | 1.01 ± 0.0047 | 1 ± 0.012 | 1.09 ± 0.016
4 | 3C_Proliferation | 1.29 ± 0.074 | 3.56 ± 0.043 | 6.1 ± 0.28 | 7.03 ± 0.41
5 | CASM3C_SRB | 1.022 ± 0.0094 | 1.1 ± 0.012 | 1.07 ± 0.023 | 1.41 ± 0.047
6 | hDFCGF_PAI1 | 1.12 ± 0.14 | 1.08 ± 0.056 | 1.43 ± 0.031 | 3.53 ± 0.21
7 | 4H_VCAM1 | 0.977 ± 0.017 | 0.978 ± 0.044 | 1.06 ± 0.018 | 2.2 ± 0.07
8 | BE3C_IP10 | 1.1 ± 0.12 | 1.15 ± 0.0028 | 1.65 ± 0.029 | 3.38 ± 0.11
9 | CASM3C_uPAR | 1.15 ± 0.1 | 1.21 ± 0.037 | 1.29 ± 0.05 | 2.6 ± 0.26
10 | hDFCGF_MMP1 | 0.956 ± 0.05 | 0.93304 ± 0.00091 | 0.85 ± 0.0086 | 1.09 ± 0.13
